Assay results published in PubChem BioAssay.
Unmarked numbers belong to inactive results. No rule for the calls is given here.

The compounds below were run against Pantothenate synthetase (Mycobacterium tuberculosis (strain ATCC 25618 / H37Rv)) (UniProt P9WIL5) (assay: Coupled enzyme confirmation of inhibitors against recombinant Mtb PanC (AID 375;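 also: 0% = full reaction with vehicle and 100% = no enzyme background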)). Conditions: coupled enzyme assay; at 10 µM, stronger effect = higher value.
Chain of Pantothenate synthetase (Mycobacterium tuberculosis (strain ATCC 25618 / H37Rv)) (P9WIL5 whole entry, looked up): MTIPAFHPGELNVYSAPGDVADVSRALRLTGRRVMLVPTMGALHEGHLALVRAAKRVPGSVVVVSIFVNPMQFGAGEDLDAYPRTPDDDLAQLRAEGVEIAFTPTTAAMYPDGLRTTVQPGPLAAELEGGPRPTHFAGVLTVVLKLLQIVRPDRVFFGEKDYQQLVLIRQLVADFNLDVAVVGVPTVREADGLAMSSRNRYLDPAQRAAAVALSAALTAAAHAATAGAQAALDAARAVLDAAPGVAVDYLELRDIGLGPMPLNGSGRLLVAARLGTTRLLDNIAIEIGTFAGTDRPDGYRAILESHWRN

SMILES	inhibition [%]
COCCn1nnnc1CN(CCCN1CCOCC1)Cc1cc2c(C)ccc(C)c2[nH]c1=O	0
COc1ccccc1N1CCN(c2cc(=O)n(Cc3ccc(F)cc3)c(=O)[nH]2)CC1	0
COc1cccc(C(=O)N2CCCC(c3nc(-c4cccs4)no3)C2)c1 (stereo not given)	0
CCN(CC)Cc1c(C(=O)OC)nnn1-c1nonc1N	0
Cc1ccc(S(=O)(=O)N[C@@H](C)C(=O)N2CCC(C(=O)N3CCC[C@H]3C(=O)O)CC2)cc1	0
CCCC(O)(CCN(C)C)c1ccc(OC)cc1 (stereo not given)	0
CCCc1cc(=O)oc2c(C)c3occ(C)c3cc12	1
CC(C)Oc1cccc(-c2cc(C(=O)N3CCN(S(C)(=O)=O)CC3)c3ccccc3n2)c1	5
CC1N=C2c3ccccc3N=C(SCc3cc(=O)n4cc(Cl)ccc4n3)N2C1=O (stereo not given)	2
O=C(c1ccc2nc(N3CCCCC3)sc2c1)N1CCN(c2ccccn2)CC1	0
CCCc1nc2ccccc2c2nc(N)nn12	5
COC(=O)Cn1c(=O)c2c(nc3n2CC(C)CN3c2ccc(C)c(C)c2)n(C)c1=O (stereo not given)	4
COc1ccc(C/C(N)=N/n2cnnc2)cc1Cl	0
O=C(CSc1nnc(-c2ccccc2Cl)n1Cc1ccco1)Nc1ccc2c(c1)OCCO2	2
CCOC(=O)c1cn(CC)c2cc(N3CCOCC3)c(F)cc2c1=O	0
Cc1cccc(C)c1OCC(=O)Nc1cccc(NC(=O)c2ccco2)c1	12
O=C1c2ccccc2C(=O)N1CCCn1nnc(-c2ccc(N3CCOCC3)cc2)n1	3
CN1CCN(CC(=O)Nc2ccc(Cl)cc2Cl)CC1	3
O=C(NC1CCCC1)C(c1cccs1)N(Cc1ccco1)C(=O)Cn1nnc(-c2cccs2)n1 (stereo not given)	0
CCN(CC)C(=O)C1CCCc2c1[nH]c1ccc(Cl)cc21 (stereo not given)	0

SMILES	inhibition [%]
COc1ccc(OC)c(-c2nnc(SCC(=O)NC3CCCCC3)o2)c1	0
CCCS(=O)(=O)C(=C1Nc2ccccc2N1)S(=O)(=O)CCC	1
O=C1C(Cl)=C(N2CCCCC2)C(=O)N1c1ccccc1Cl	7
Oc1c(C(c2ccccc2)N2CCc3ccccc3C2)sc2ncnn12 (stereo not given)	0
Cc1ccc(CCP(=O)(O)CN2CCOCC2)cn1	0
COc1ccc(C)cc1S(=O)(=O)N(C)CC(=O)Nc1ccc2c(c1)OCO2	0
CCOC(=O)N1CCC(NC(=O)c2ccc3nc(N4CCOCC4)sc3c2)CC1	5
Cc1nn(C)c(C)c1NC(=O)CCSc1nc(-c2ccco2)cc(C(F)(F)F)n1	6
Cc1ccc(-c2[nH]nc3c2C(c2ccc(OC(=O)N4CCOCC4)cc2)C(C#N)=C(N)O3)cc1 (stereo not given)	2
CC(C)(C)OC(=O)NCCc1nnc(SCC(=O)c2ccc(Cl)cc2)o1	0
CCNc1nc(NC(C)C)nc(N(C#N)CCOc2ccc(Cl)cc2Cl)n1	7
COc1ccc(-c2cnc(SCC(=O)Nc3ccc4c(c3)OCO4)n2Cc2ccco2)cc1	0
CC(=O)Nc1nnc(S(N)(=O)=O)s1	0
Cc1nn(Cc2ccccc2Cl)c(C)c1NC(=O)C1C2CCC(O2)C1C(=O)O (stereo not given)	1
CC1(C)Cc2c(c(N3CCOCC3)nc3sc(C#N)c(N)c23)CS1	0
COc1ccc(C(=O)OCC(=O)NCc2ccco2)cc1OC	0
COC(=O)c1ccccc1NC1c2ccccc2C(=O)N1c1cccnc1 (stereo not given)	0
O=C(NC1CCCCCC1)C1c2ccccc2C(=O)N1Cc1cccnc1 (stereo not given)	3
Cc1ccc(N2C(N)=NC(N)=NC23CCCC3)c(C)c1	3
COCCOC(=O)c1c(C)nc(SCC(=O)Nc2ccc(OC)cc2)c(C#N)c1-c1ccco1	0
